Artemis inh = Artemis endonuclease inhibitors, primary screen, biochemical, fluorescence intensity, FAM/BHQ-1 hairpin substrate. recombinant Artemis, quenched FAM hairpin cleavage fluorescence. hit rate 0.78% among 30,000. Protein artemis (Homo sapiens), Q96SD1. inhibition, % at 10 µM;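 active = at 10 µM dose, at least 30% inhibition, measured as corrected fluorescence normalized to stimulator and neutral control wells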
Target sequence (Q96SD1 whole entry, looked up): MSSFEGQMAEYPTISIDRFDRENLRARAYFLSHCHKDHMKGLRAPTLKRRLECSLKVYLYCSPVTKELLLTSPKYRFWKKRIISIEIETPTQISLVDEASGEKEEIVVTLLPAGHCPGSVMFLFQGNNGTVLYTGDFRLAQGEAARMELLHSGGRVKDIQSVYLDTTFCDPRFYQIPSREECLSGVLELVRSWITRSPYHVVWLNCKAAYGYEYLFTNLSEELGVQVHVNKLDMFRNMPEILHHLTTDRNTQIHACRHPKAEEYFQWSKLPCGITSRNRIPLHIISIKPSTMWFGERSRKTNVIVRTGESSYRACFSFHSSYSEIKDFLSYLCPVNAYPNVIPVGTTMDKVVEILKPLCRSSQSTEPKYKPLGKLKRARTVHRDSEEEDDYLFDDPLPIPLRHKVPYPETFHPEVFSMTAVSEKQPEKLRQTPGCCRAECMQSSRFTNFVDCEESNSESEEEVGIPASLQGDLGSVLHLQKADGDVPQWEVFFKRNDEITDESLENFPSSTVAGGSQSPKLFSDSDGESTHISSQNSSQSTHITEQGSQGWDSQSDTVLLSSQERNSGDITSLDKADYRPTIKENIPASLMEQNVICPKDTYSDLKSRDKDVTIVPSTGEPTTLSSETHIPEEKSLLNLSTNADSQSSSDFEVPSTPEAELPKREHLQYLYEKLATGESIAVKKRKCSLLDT
Active calls of the source: *. Shown is part of a subset that was picked to be rich in hits.

SMILES | Artemis inh
CC(C)CNC(=O)c1ccc(COc2ccc(Cl)cc2Cl)o1 | -4
CCCn1c2ccccc2c2nnc(SC(CC)C(=O)Nc3cc(C)on3)nc21 (stereo unspecified) | 1
Cc1cc(S(=O)(=O)NC2CCCCC2)ccc1OCC(=O)NCc1ccccn1 | 3
CC(=O)N(/N=C1\Sc2ccccc2C1=O)c1cccc(C)c1 | 36*
Cc1cc(C)c2c(n1)nn1c(C3CC3)cc(C(F)(F)F)nc21 | 0
COc1ccc(OC)c(S(=O)(=O)N2CCCc3ccccc32)c1 | -4
CCN(CC)S(=O)(=O)c1ccc(Cc2ncc(C(F)(F)F)cc2Cl)s1 | 9
O=c1c2ccccc2nc2n1C(CSc1ccc(Br)cc1)CN2 (stereo unspecified) | -9
C=CCOC(=O)C(C#N)c1nc2ccccc2nc1N1CCN(c2ccccc2OC)CC1 (stereo unspecified) | 12
CCCCC1CC(C)(C(=O)CSc2nc3ccccc3s2)OC1=O (stereo unspecified) | 2
COc1ccc(N=CC2=C(O)c3ccccc3C2=O)cc1 | 3
Cc1nc2cc(-c3ccsc3-n3c(C)ccc3C)[nH]n2c(=O)c1Cl | 30*
O=C(CNS(=O)(=O)c1ccc(Br)s1)N1CCC(N2CCCCC2)CC1 | 2
O=c1c2ccccc2nnn1CSc1nnc(-c2ccc3c(c2)OCO3)o1 | 2
O=C1c2ccccc2C(=O)c2c1oc(C(F)(F)F)c2C(=O)c1ccccc1 | 42*
CC(=O)N1c2ccccc2C(=O)C1N1CCCCC1 (stereo unspecified) | -1
O=C(COC(=O)c1ccccc1Nc1cccc(C(F)(F)F)c1)NCc1ccco1 | 12
CCOC(=O)C1CCCN(C(=O)Cc2ccc(Cl)cc2)C1 (stereo unspecified) | -2
CSC1=N/C(=C\c2ccc(C)cc2)C(=O)S1 | -1
Cc1ccc(C)n1-c1sccc1C(=O)O | 33*
c1ccc(CN2CCN(c3nc(-c4ccccc4)nc4ccccc34)CC2)cc1 | 4
O=C(COC(=O)C1CC(=O)N(c2ccc3c(c2)OCCO3)C1)Nc1ccc2c(c1)CCC2 (stereo unspecified) | -7
Cc1ccc(-c2cc(C(=O)n3cnc4ccccc43)c3ccccc3n2)cc1C | 6
CC(C)c1ccc(NC2(C#N)C(=O)Nc3ccccc32)cc1 (stereo unspecified) | -4
Cc1ccc2cc(CN(C)C(=O)C3CCCO3)c(=O)[nH]c2c1 (stereo unspecified) | -3
SMILES | Artemis inh
Cc1cc(N2C(=O)C(O)=C(C(=O)c3ccc(C)o3)C2c2cccs2)no1 (stereo unspecified) | 16
COc1ccc(-c2ccc(C#N)c(SCC(=O)Nc3sc4c(c3C#N)CCC4)n2)cc1 | 15
N=c1c(C(=O)NCc2ccco2)cc2c(=O)n3ccccc3nc2n1Cc1ccccc1 | 23
COC(=O)CN(C(=O)CSc1nnc(-c2cccc(OC)c2)o1)c1ccc(OC)cc1 | 34*
CS(=O)(=O)NCc1nnc(SCC(=O)NC2CCCCC2)n1-c1ccc(F)cc1 | 7
CCCCCCn1cnc2c(c1=O)c1nc3ccccc3nc1n2/N=C/c1ccco1 | 32*
Cc1ncc(N=Nc2ccccc2)c(-c2ccccc2)n1 | 1
CC(C)N(Cc1nc(-c2ccccc2)no1)C(=O)CN(C)S(=O)(=O)c1ccccc1 | -13
N#Cc1c(NC(=O)CSc2nnc(-c3ccco3)n2-c2ccccc2)sc2c1CCC2 | 36*
Cc1cc(NS(=O)(=O)c2ccc(Nc3nc(-c4sc(N)nc4C)cs3)cc2)no1 | 59*
CCOC(=O)N1CCC(NC(=O)c2sc(-n3cccc3)nc2C)CC1 | 4
Cc1ccc(S(=O)(=O)Nc2cc(C(=O)Nc3cc(C)cc(C)c3)ccc2Cl)cc1 | 19
CC(=O)c1sc(NC(=O)CN2C(=O)CCC2=O)nc1C | -7
Cc1sc(-c2ccncc2)nc1OC(=O)c1ccccc1 | -1
COc1ccccc1CN(C(=O)c1ccco1)C(C(=O)NC1CCCC1)c1ccncc1 (stereo unspecified) | 83*
CCCSC(=O)N(CC)CC(=O)Nc1c(CC)cccc1CC | -13
CC(C)Cn1cnc2c(c(-c3ccccc3)c(-c3ccccc3)n2Cc2ccco2)c1=N | 23
O=C(COC(=O)c1cc(-c2ccco2)nc2ccccc12)NCc1ccc2c(c1)OCO2 | 23
O=c1cc(-c2ccccc2)nc2nc(COc3ccccc3)[nH]n12 | 5
COc1ccc(Nc2nc(N3CCCC3)c3ccccc3n2)cc1 | 33*
Cc1cccc(NC(=O)N(C)Cc2cccs2)c1 | -4
Cc1noc(NC(=O)c2ccccc2)c1C#N | 2
CCN(CC)c1ccc(/C=N/Nc2nc3ccccc3[nH]2)c(O)c1 | 38*
COc1ccc(CNc2nc3nc(-c4ccccc4)cc(=O)n3[nH]2)cc1OC | -5
Cc1cc(C)c(S(=O)(=O)NCc2cn3c(C)csc3n2)cc1C | -2
SMILES | Artemis inh
O=C(c1ccccc1)c1nn(-c2ccc(Cl)cc2)c(=O)cc1C(F)(F)F | 1
Cc1cc(C)n(-c2nc(NCCO)c3c4c(sc3n2)CCCC4)n1 | -2
Cn1c(Cc2ccccc2)nnc1SCC(=O)c1cccs1 | -7
C=CCn1c(CNc2ccccc2)nnc1SCC(=O)N/N=C/c1ccccc1O | 0
Cc1cc(=O)[nH]c(/N=C(\N)Nc2cccc3ccccc23)n1 | -2
O=C1c2ccccc2C(=O)N1OCc1cccc(Cl)c1 | 55*
COc1ccc(S(=O)(=O)NNC(=O)c2csc(-n3nc(C)cc3C(F)(F)F)n2)cc1 | 7
Cc1cc(C)n(-c2nc(C)nc(NCc3ccccc3)n2)n1 | -2
O=c1c2c(-c3ccco3)csc2nc(SCc2cn3cccnc3n2)n1-c1ccccc1 | 31*
COc1ccc(C(CC(=O)O)NC(=O)COc2ccccc2)cc1 (stereo unspecified) | -11
Cc1ccc(NC(=O)c2cc(S(=O)(=O)c3ccccc3)ccc2Cl)cc1 | 20
CN(c1ccc(C(=O)NC2CC2)cc1)S(=O)(=O)c1ccccc1 | -1
COc1cccc(/C=N/NC(=O)c2[nH]c(C)c(C(=O)N/N=C/c3cccc(OC)c3O)c2C)c1O | 91*
O=C(COC(=O)C1(c2ccc(F)cc2)CCCC1)N1CCN(C(=O)c2ccco2)CC1 | 5
COc1cccc(C(C(=O)NC2CCCC2)N(Cc2ccc(C)cc2)C(=O)c2ccco2)c1OC (stereo unspecified) | -4
CCOC(=O)c1ccc(NC(=O)CCOc2ccccc2)cc1 | 2
CCNC(=O)c1cc2c(=O)n3cccc(C)c3nc2n(Cc2ccc(C)cc2)c1=N | 7
COc1ccc2nc(NC(=O)C3CCCN(S(=O)(=O)c4cccs4)C3)sc2c1 (stereo unspecified) | 40*
COc1ccc(OC)c(NC(=O)C2C3CC4OC(=O)C2C4C3)c1 (stereo unspecified) | 5
c1ccc(-c2ccc(C3=Nn4c(Cn5nnc6ccccc65)nnc4SC3)cc2)cc1 | 33*
COC(=O)c1ccccc1OCCCOc1ccc(C=O)cc1OC | -10
CC(=O)N/C(=C/c1ccc2c(c1)OCO2)C(=O)NCCCO | -13
CCOc1ccc(N2C(=O)CC(N)C2=O)cc1 (stereo unspecified) | 1
Cc1ccccc1C(=O)O/N=C1\CCS(=O)(=O)c2sccc21 | -1
O=c1oc2ccccc2n1CSc1nc2ccccc2s1 | 10
COc1ccc(/C=N\NS(=O)(=O)c2ccc(Cl)cc2)cc1COc1ccccc1[N+](=O)[O-] | 17
C=CCn1c(SCC(=O)NCCOC)nc2scc(-c3ccco3)c2c1=O | 11
CC(C)(CN=C1NS(=O)(=O)c2ccccc21)CNC(=O)CN1C(=O)c2ccccc2C1=O | -7
COc1cc(C(=O)Nc2ccc(S(=O)(=O)Nc3cc(C)on3)cc2)cc(OC)c1OC | -7
